# Screens (PubChem BioAssay)
# PLCg1 inh: inhibitors of human phospholipase C gamma1; P19174; purified PLC-gamma1, fluorogenic substrate, fluorescence; inhibition, % at 12.2 µM; actives 0.84% (n = 370,000); AID 720700; in the data active = inhibition above about 9.5%
# FAS-TE inh: blocks the thioesterase domain of human fatty acid synthase | recombinant FAS-TE, OMFH fluorogenic substrate, fluorescence endpoint | AID 602261 | actives 0.67% (n = 360,000) | inhibition, % at 15 µM;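 active = compounds whose normalised, plate-corrected inhibition of enzyme fluorescence in the single-dose primary screen is 50% or more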
# H9c2 protect: protects H9c2 cardiomyocytes from peroxide injury. H2O2 injury protection, ATPLite, 2 h. protection from H2O2 cell death, % at 20 µM. actives 0.63% (n = 360,000);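 active = compounds giving at least 50% protection of heart cells from peroxide-induced death in the single-dose screen, raw or plate-pattern-corrected value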
# PLC-beta3 inh: PLC-beta3 (human) inhibition, primary screen; Q01970; Purified PLC-beta3, fluorogenic substrate, fluorescence; inhibition, % at 12.2 µM; actives 0.18% (n = 370,000); AID 720704; in the data active = inhibition above about 11%
# Target sequence (Q01970 whole entry, looked up): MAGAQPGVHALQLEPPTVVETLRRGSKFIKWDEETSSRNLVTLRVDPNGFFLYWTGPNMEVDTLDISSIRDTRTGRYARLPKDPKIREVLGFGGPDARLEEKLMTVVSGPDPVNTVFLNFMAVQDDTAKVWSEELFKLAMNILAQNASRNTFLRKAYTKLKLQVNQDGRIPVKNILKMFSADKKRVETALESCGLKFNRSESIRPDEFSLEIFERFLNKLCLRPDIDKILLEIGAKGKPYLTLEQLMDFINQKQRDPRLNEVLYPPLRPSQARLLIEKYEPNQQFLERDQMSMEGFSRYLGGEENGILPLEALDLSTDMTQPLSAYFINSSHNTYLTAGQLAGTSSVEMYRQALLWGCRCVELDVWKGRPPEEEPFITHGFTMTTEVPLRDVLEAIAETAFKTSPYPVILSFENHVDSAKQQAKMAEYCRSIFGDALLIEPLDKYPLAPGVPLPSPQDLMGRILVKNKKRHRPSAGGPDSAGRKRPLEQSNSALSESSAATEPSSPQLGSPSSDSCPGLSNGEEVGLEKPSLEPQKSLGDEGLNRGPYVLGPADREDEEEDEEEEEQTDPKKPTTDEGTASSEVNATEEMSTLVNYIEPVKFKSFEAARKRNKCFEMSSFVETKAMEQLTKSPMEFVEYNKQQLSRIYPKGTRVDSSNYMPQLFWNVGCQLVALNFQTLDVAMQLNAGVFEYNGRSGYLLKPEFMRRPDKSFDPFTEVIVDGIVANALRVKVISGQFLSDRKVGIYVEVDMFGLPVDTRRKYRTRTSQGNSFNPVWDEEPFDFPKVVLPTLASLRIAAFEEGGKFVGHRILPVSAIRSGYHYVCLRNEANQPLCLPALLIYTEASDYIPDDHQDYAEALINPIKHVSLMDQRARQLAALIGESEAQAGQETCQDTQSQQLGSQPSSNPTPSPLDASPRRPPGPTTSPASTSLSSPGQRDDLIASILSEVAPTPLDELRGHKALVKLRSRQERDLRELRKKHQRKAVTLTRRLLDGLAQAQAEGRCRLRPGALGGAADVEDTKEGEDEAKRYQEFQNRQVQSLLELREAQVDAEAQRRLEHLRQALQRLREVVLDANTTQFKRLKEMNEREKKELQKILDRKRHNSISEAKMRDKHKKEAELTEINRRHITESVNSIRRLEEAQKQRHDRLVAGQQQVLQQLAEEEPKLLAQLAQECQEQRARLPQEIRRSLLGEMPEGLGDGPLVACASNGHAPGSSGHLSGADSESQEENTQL
# FAS-TE inh conf: confirmation of human fatty acid synthase thioesterase inhibitors. shares compounds with FAS-TE inh. recombinant FAS-TE, OMFH fluorogenic substrate, fluorescence. inhibition, % at 15 µM. actives 45% (n = 2,300). AID 624325;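 active = compounds inhibiting the enzyme by at least 50% at 15 µM in any one of the replicates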
# Numbers stand for hits; n = inactive; x = no result shown. Sampled rows, rich in hits. Any-hit rate of the full collection: about 2.2%.
SMILES,PLCg1 inh,FAS-TE inh,H9c2 protect,PLC-beta3 inh,FAS-TE inh conf
O=C(N/N=C\c1c(O)ccc2ccccc12)c1ccc(O)cc1,n,n,n,n,x
COc1ccc(NC2=C(Cl)C(=O)N(CCc3ccccc3)C2=O)cc1,n,n,n,n,x
C/C(=N\Nc1ncc(Cl)cc1Cl)c1ccc2c(c1)OCO2,n,n,n,n,x
CCOC(=O)[C@H]1[C@H]2COc3ccc(C)cc3[C@@H]2N2C(=O)c3cc(Br)ccc3NC(=O)[C@@]12C,n,57,n,n,n
O=C(N/N=C\c1ccc([N+](=O)[O-])o1)c1cncc(Br)c1,n,n,n,n,x
COc1cc(/C=N/NC(=O)c2cncc(Br)c2)cc([N+](=O)[O-])c1O,n,57.5,n,n,69.5
CC1(C(=O)NS(=O)(=O)c2ccccc2Cl)CCN1C(=O)Cc1ccc(Cl)cc1Cl (stereo unspecified),n,n,n,n,x
COc1ccc(S(=O)(=O)NCCCN2CCCC2=O)c(OC)c1,n,n,n,n,x
Cc1ccc(CNC(=O)Cc2ccc(NC3=NC4CS(=O)(=O)CC4S3)cc2)cc1 (stereo unspecified),n,n,n,n,x
O=C(c1ccoc1)N1CCC2(CC1)Oc1ccc(Cl)cc1C(=O)C21CC(c2ccc(Cl)cc2)=NO1 (stereo unspecified),n,n,n,n,x
Fc1cccc(-c2cc3nc(-c4ccccc4)cc(N4CCC5(CC4)OCCO5)n3n2)c1,n,n,n,n,x
CCCN(CCC)Cc1cc(=O)oc2cc(C)c(C)cc12,n,n,n,n,x
Cc1ccc(S(=O)(=O)N(C)C)cc1NC(=O)[C@H](Cc1ccccc1)N1C(=O)c2ccccc2C1=O,n,53,n,n,n
O=C(CCCN1C(=O)/C(=C/c2cccs2)SC1=S)NNC(=O)c1ccncc1,n,n,n,n,x
Cc1nn(Cc2cccc(C(=O)NC34CC5CC(CC(C5)C3)C4)c2)c(C)c1Br,n,n,n,n,x
COCCNC(=O)/C(C#N)=C1\N=C(NC(=O)c2cccs2)c2ccccc21,n,n,n,n,x
O=C(NCCO)[C@H](Cc1ccccc1)NC1(C(=O)NCCN2CCOCC2)CCCCC1,n,x,x,n,x
CCC(=O)N1c2ccc(S(=O)(=O)N3CCN(CC)CC3)cc2CC1C (stereo unspecified),n,n,n,n,x
C/C(=N\Nc1ncc(Cl)cc1Cl)c1ccc(OC(F)F)cc1,n,52,n,n,59
O=C1[C@H]2[C@@H](c3ccc(F)cc3)N3C(=O)N(c4cccc(Br)c4)C(=O)[C@@]3(Cc3ccccc3)[C@H]2C(=O)N1C1CCCCC1,n,80.0,n,n,n
Cn1c(=O)n(C)c2cc([N+](=O)[O-])c(N3CCN(S(=O)(=O)c4ccc(C(C)(C)C)cc4)CC3)cc21,n,72.9,n,n,n
C/C(=N\Nc1nc(C)cc(C)n1)c1ccc(C)o1,n,n,n,n,x
O=C1[C@H]2[C@@H](c3ccc(F)cc3)N3C(=O)N(c4cccc(F)c4)C(=O)[C@@]3(Cc3ccccc3)[C@H]2C(=O)N1C1CCCCC1,n,n,n,n,x
Cc1noc(C)c1C(=O)Nc1ccc(C#N)cc1,n,n,n,n,x
O=C(c1c[nH]c2ccccc12)C(Cl)c1ccccc1 (stereo unspecified),n,n,n,n,x
SMILES,PLCg1 inh,FAS-TE inh,H9c2 protect,PLC-beta3 inh,FAS-TE inh conf
C[C@@H]1CN([C@H](C)CO)C(=O)c2cc(NC(=O)Nc3ccc(F)cc3)ccc2O[C@@H](C)CCCCO[C@H]1CN(C)S(=O)(=O)c1ccc(Cl)cc1,n,69,n,n,n
Cc1ccc(NC(=O)c2cnccn2)cc1,n,n,n,n,x
NC(=S)N/N=C/c1ccc(-c2ccc(SC(F)F)cc2)o1,n,55,n,n,39
COc1ccc(S(=O)(=O)N2CCOCC2)cc1C(=O)Nc1ccc(N2CCCCCC2)cc1,n,62,n,n,n
COc1ccc(C(=O)/C(C#N)=N/Nc2ccc([N+](=O)[O-])cc2)cc1,n,59,n,n,n
CCN(C(=O)COC(=O)CCc1ccc(OC)cc1)c1c(N)n(Cc2ccccc2)c(=O)[nH]c1=O,n,n,n,n,x
CC(C)Cn1c2c(c(O)c(C(=O)Nn3c(Cc4ccccc4)nc4ccccc4c3=O)c1=O)CCCC2,n,54,n,n,n
O=C1c2ccccc2C(=O)N1CCCCN(C(=O)c1cc([N+](=O)[O-])cc([N+](=O)[O-])c1)c1ccc(Cl)cc1,n,54,n,n,n
O=C(NNS(=O)(=O)c1ccc([N+](=O)[O-])cc1)c1ccc2ccccc2c1O,n,63,n,n,77
O=C(c1ccccc1Cl)N1CCSCCS1(=O)=O,n,x,x,n,x
COc1cc2c(cc1NC(=O)c1cc(-c3ccccn3)nc3ccccc13)oc1ccccc12,n,57.2,n,n,n
CCOC1=C2[C@H](c3cccs3)N(S(=O)(=O)c3ccc(C)cc3)C[C@H]2n2c(=O)n(-c3ccccc3)c(=O)n2C1,n,73,n,n,n
O=C(c1ccoc1)N1CCC2(CC1)Oc1ccc(F)cc1C(=O)C21CC(c2ccccc2)=NO1 (stereo unspecified),n,n,n,n,x
COc1cccc(NC(=O)CN2C(=O)CSc3ccc(S(=O)(=O)N4CCC(C)CC4)cc32)c1,n,65,n,n,72
Cc1ccc(S(=O)(=O)N(C)C)cc1NC(=O)CN1CCN(Cc2ccccc2)CC1,n,n,n,n,x
CC(=O)N1CCN(c2ccccc2NC(=O)c2ccc(-c3cccc([N+](=O)[O-])c3)o2)CC1,n,66,79,n,42
CCCNC(=O)c1nnsc1S(=O)(=O)c1ccc(Cl)cc1,n,53,n,n,70
CC(=O)Nc1cc(-c2cccc(C(=O)N(C)C)c2)cn2c(-c3ccccc3)cnc12,n,n,n,n,x
COC(=O)[C@@]1(Cc2ccc(F)cc2)[C@H]2c3cc(C(=O)N(C)C)n(CCc4ccc(OC)c(Br)c4)c3C[C@H]2CN1C(=O)c1ccccc1,n,81,n,n,n
COc1ccccc1[C@@H]1C(c2ccccc2)=NN(c2ccccc2)[C@H]1C(=O)N1CCOC1=O,n,55,n,n,n
CCOC(=O)c1c(C)nc2ccc(Cl)cc2c1-c1ccccc1,n,n,n,n,x
COc1ccc(-c2cc(C(=O)Nc3sc4c(c3C#N)CCCC4)c3ccccc3n2)cc1OC,n,51.6,n,n,n
O=C(COC(=O)c1cc([N+](=O)[O-])ccc1N1CCOCC1)c1ccc(Br)cc1,n,62.9,n,n,n
